GDH-TPI inh: counter-screen for M. tuberculosis FBA inhibitors: GDH-TPI coupled enzymes. 360,000 compounds, 1.2% hits. AID 588335. inhibition, % at 4.8 µM. GDH-TPI coupled enzyme counterscreen, NADH absorbance; in the data active = inhibition above about 30%;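 also: 0% = DMSO wells and 100% = wells lacking the enzyme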
BoNT-A LC inh2: blocks Botulinum neurotoxin A light chain protease; inhibition, % at 10 µM; 360,000 compounds, 0.17% hits; AID 588499; multiplex microsphere protease substrate cleavage, flow cytometry; also: plate controls were buffer without enzyme for full effect and enzyme alone for no effect
BoNT F protease: BoNT F light chain protease inhibition. Multiplex microsphere protease cleavage assay, flow cytometry. inhibition, % at 10 µM. 360,000 compounds, 0.22% hits; in the data active = inhibition above about 35%, passing the limit was not always enough; inconclusive = no clear call, values can overlap the other calls; also: plate controls were buffer without enzyme for full effect and enzyme alone for no effect
Autofluor counter: flagged as autofluorescent in microsphere protease counterscreen. compound autofluorescence counterscreen, microsphere flow cytometry; active compounds read high. fluorescence intensity (concentration not given with the values). 360,000 compounds, 3.1% hits. AID 624483; in the data active = fluorescence intensity above about 16000; inconclusive = no clear call, values can overlap the other calls
Anthrax LF prot: blocks Bacillus anthracis lethal factor protease. P15917. multiplex microsphere protease cleavage assay, LF. inhibition, % at 10 µM. 360,000 compounds, 0.12% hits; also: plate controls were buffer without enzyme for full effect and enzyme alone for no effect
Target sequence (P15917 whole entry, looked up): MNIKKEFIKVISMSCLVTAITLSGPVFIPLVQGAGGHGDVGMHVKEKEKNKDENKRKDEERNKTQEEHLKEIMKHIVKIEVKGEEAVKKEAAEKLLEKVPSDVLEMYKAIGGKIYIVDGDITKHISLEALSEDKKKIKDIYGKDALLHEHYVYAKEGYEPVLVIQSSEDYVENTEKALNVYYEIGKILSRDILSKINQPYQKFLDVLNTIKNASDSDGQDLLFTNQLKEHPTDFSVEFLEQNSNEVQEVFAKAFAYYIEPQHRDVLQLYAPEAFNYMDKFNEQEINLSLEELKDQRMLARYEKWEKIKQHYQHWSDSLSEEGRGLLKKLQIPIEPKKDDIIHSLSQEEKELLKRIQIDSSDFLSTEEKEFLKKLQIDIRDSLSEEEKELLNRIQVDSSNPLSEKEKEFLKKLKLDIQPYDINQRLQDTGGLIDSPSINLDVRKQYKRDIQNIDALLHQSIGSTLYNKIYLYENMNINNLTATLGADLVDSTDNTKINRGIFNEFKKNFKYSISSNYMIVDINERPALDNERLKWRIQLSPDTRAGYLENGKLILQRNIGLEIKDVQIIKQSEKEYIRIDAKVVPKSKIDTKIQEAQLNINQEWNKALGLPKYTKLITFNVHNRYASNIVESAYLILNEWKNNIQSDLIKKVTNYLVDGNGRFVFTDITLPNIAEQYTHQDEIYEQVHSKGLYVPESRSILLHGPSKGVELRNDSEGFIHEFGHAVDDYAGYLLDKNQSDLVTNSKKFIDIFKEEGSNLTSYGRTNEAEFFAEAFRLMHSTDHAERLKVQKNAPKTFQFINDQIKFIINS
FBA Mtb inh: inhibitors of M. tuberculosis fructose-bisphosphate aldolase | purified M. tuberculosis FBA, fluorescence read-out | inhibition, % at 1 µM | 360,000 compounds, 2.3% hits | AID 588726; in the data active = inhibition above about 27%;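 also: 0% = vehicle and 100% = reference inhibitor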
Numbers without * were called inactive; u = inconclusive; x = not tested or not shown; + = active, no number; ! = a repeat was not active. An excerpt weighted towards active compounds, which were near 6.6% of everything screened. Rule as the data show it, unless noted: active = inhibition above about 30%; inconclusive = no clear call, values can overlap the other calls; inactive = below that.

SMILES	GDH-TPI inh	BoNT-A LC inh2	BoNT F protease	Autofluor counter	Anthrax LF prot	FBA Mtb inh
Cc1ccc(C(=O)OCCn2cc(C#N)c(=O)[nH]c2=O)cc1	12.8	1.1	-0.7	3184	-6.4	-1.2
COc1ccc(-c2ccc(NC(=O)c3ccc(Br)o3)cc2)nn1	27.2	-4.0	0.4	6564	-4.8	0.8
O=C(O)C1C2CCCCC2=C2CCCCC2C1C(=O)Nc1nccs1 (configuration not stated)	0.9	-0.5	-7.7	2889	-4.0	1.6
CN(Cc1ccccc1)Cc1nc2c(c(=O)n(C)c(=O)n2C)n1Cc1ccc(F)cc1	3.9	-0.1	-0.5	23112*	-1.5	0.9
Cc1cc(C)c(C)c(OCC(O)CN2CCN(c3ccccn3)CC2)c1 (configuration not stated)	5.7	-2.2	-1.2	6232	-2.2	-2.3
COC(=O)c1ccc(COc2cccc(OC)c2)o1	8.1	1.3	-2.6	22471*	-8.8	5.1
Cc1c(C(=O)N(Cc2ccccc2)C(C)C)oc2ccc(S(=O)(=O)N3CCOCC3)cc12	8.6	-1.7	1.4	5254	-0.1	-1.2
Cc1cc(C)n(Cc2ccc(NC(=O)c3nn(C)cc3[N+](=O)[O-])cc2)n1	-7.0	1.7	1.0	22583*	-11.1	3.3
COc1ccc(OC)c(CCNC(=O)c2ccc3c(c2)N(Cc2ccc(F)cc2)CCS3)c1	0.9	0.4	6.6	5201	-1.6	21.7
Cc1cc(C)c(NC(=O)CN2CCN3CCCC3C2)c(C)c1 (configuration not stated)	6.9	-0.3	-7.2	21570*!	-0.1	2.8
CCN(C(=O)COC(=O)c1ccc2ccccc2n1)c1c(N)n(Cc2ccccc2)c(=O)[nH]c1=O	-3.6	-3.3	-4.9	u	-0.2	3.3
O=C(Cn1cc(COc2cccc([N+](=O)[O-])c2)nn1)c1ccc(O)cc1	18.5	-0.1	1.8	3840	2.5	5.5
N#Cc1ccc(NC(=O)COC(=O)CCc2nc3ccccc3c(=O)[nH]2)cc1	12.7	-26.5	-127.2	26617*	-15.4	5.1
CC(C)NS(=O)(=O)c1ccc(OCC(=O)Nc2ccc(F)cc2F)cc1	3.5	-3.3	-3.8	24368*	-2.4	2.9
Cc1ccc(C2=NN(CC(=O)O)C(=O)CC2)cc1	-4.6	2.7	49.5*	3944	3.3	0.4
CCC(C)NS(=O)(=O)c1ccc(S(=O)(=O)N2CCCC3(CCCCC3)C2)cc1 (configuration not stated)	2.9	1.6	-0.5	21732*	-5.4	-0.6
O=C(O)CCc1ccc(-c2cccs2)n1NC(=O)c1ccccc1Br	19.4	-2.9	-5.8	23254*	-1.9	0.0
CC(C)C1C(=O)N(Cc2cn(CC3CCCCC3)nn2)CCS(=O)(=O)N1Cc1ccc(-c2ccc(Cl)nc2)cc1 (configuration not stated)	3.3	0.0	-3.8	3771	-0.8	0.5
Cc1ccc(/C=N/NC(=O)C(O)c2ccccc2)o1 (configuration not stated)	30.6*	-0.7	u	3371	5.5	4.5
COc1ccc(Cl)cc1Nc1nc(N)nc(C(F)(F)F)n1	0.6	-1.6	-12.1	12088	-6.3	2.0
CCc1ccccc1NC(=O)CSc1nc2n[nH]c(C)c2c(=N)n1-c1ccc(OC)cc1	20.1	-0.5	3.1	4967	-2.8	-1.1
C=CCNc1oc(/C=C/c2ccccc2)nc1C#N	47.6*	-1.2	-9.5	10349	-6.0	+
COc1cc(OC)cc(C(=O)N2CCC(C(=O)Nc3ccc4c(c3)OCCO4)CC2)c1	-1.1	-0.8	-2.8	10518	-1.2	-2.2
CCOc1ccc(NC(=O)CSc2nc3ccccc3c(=O)n2CCNC(C)=O)cc1	-14.6	1.7	2.2	20012*	-1.0	-2.5
O=C(CS(=O)c1ccc(C(F)(F)F)cc1[N+](=O)[O-])Oc1ccc(Cl)cc1 (configuration not stated)	0.6	-0.7	0.3	22500*	-7.3	-0.2
SMILES	GDH-TPI inh	BoNT-A LC inh2	BoNT F protease	Autofluor counter	Anthrax LF prot	FBA Mtb inh
O=C(CCC(=O)NC1CCCCCC1)Nc1nnc(C(F)(F)F)s1	8.6	u	5.6	21138*	-6.3	-4.1
CN(C(=S)Nc1ccc(F)cc1)C1(c2ccccc2Cl)CCCCC1=O (configuration not stated)	-0.6	-1.1	-3.3	24303*	0.8	-0.9
S=c1[nH]nc(C2CCCCC2)n1/N=C/C=C/c1ccccc1	17.2	u	-2.6	22815*	0.0	3.0
CSc1ccc(S(=O)(=O)NCc2ccccc2)cc1	8.1	0.8	1.7	22207*	0.2	2.5
CCCC1=C(C(=O)OCC)C(c2cccs2)C(C#N)=C(N)O1 (configuration not stated)	5.5	0.1	-1.3	22890*	-0.4	5.0
COc1ccccc1COC(=O)Nc1c(C)nn(C)c1Cl	3.9	u	1.7	18871*	-0.6	0.5
CCOC(=O)N1CCC(N2CCN(S(=O)(=O)c3ccc(Cl)cc3)CC2)CC1	1.9	u	2.8	19293*	2.0	-0.3
CCC(C)c1c(O)nc(SCC(=O)N2CCCCC2)[nH]c1=O (configuration not stated)	-3.9	-7.6	u	4173	4.1	3.9
Cc1ccc(CN2CCNC(=O)C2CC(=O)NCCCn2nnc3ccccc32)cc1 (configuration not stated)	8.9	0.8	-8.5	4081	-2.9	-0.6
COc1cccc(/C=N/Nc2nn3cnnc3c3ccccc23)c1	23.4	-1.3	13.1	4744	-4.1	0.6
COc1ccc2c(C)cc(SCC(=O)c3ccc4c(c3)OCO4)nc2c1	4.9	u	1.0	23435*	-2.6	0.3
Nc1ccc2nc(-c3cc(Cl)c(N)c(Cl)c3)[nH]c2c1	35.4*	0.1	-72.9	3821	-12.8	24.9
CC(=O)c1ccc(-c2nc3ccccc3n2C)o1	26.7	0.4	-7.1	3225	-3.4	+
COc1ccc(C2=NN(CN3C(=O)C(=O)c4ccccc43)C(c3ccc(Br)cc3)C2)cc1 (configuration not stated)	1.9	-1.4	-2.7	10118	-3.8	3.6
S=C(NCCc1ccccc1)N1CCc2ccccc2C1	-2.6	-0.6	-4.0	2188	0.8	-1.0
CCCCNC(=O)CN(C1CCCCC1)S(C)(=O)=O	-0.6	-0.4	-0.7	8711	-7.0	-1.1
CCC1S/C(=N/N=C/c2ccco2)N(Cc2ccc(F)cc2)C1=O (configuration not stated)	33.8*	x	x	x	x	-1.1
Cc1nnc(-c2cccc(Br)c2)c2cn(-c3cccc(Br)c3)nc12	8.5	8.2	11.9	34824*	1.4	1.3
COc1ccccc1-n1c(SCC(=O)N2CCOCC2)nc2ccccc2c1=O	1.5	3.0	3.1	4311	-1.5	0.2
COc1ccc(OCc2nnc(SC(C)C(=O)Nc3ccc(N4CCOCC4)cc3)n2C)cc1 (configuration not stated)	1.1	-1.9	-1.4	7761	-7.3	-3.5
COc1cc(/C=C(\NC(C)=O)C(=O)N2CCCCC2)ccc1OC(C)=O	-3.1	1.5	u	3912	0.1	1.8
O=C(NCc1ccco1)c1nc2nc(-c3cccs3)cc(C(F)(F)F)n2n1	27.9	0.0	-9.3	3692	-0.6	+
COc1cccc(NC(=O)C(C)(C)C)c1	7.9	0.4	-2.8	2806	-8.0	1.0
Cc1cc(-c2nc3cccnc3s2)ccc1NS(=O)(=O)c1cccs1	41.9*	0.3	0.5	5608	-4.4	+
COc1cc2cc(CN(CCO)C(=O)c3cccs3)c(=O)[nH]c2cc1OC	37.2*	-1.1	-2.4	8304	-0.5	14.5
COC(=O)c1ccccc1NC(=O)c1cc(-c2ccco2)on1	6.0	0.3	-1.5	4529	-0.1	0.0
